# Screens (PubChem BioAssay)
# Pf growth 48h: Primary qHTS for delayed death inhibitors of the malarial parasite plastid, 48 hour incubation. P. falciparum luciferase growth in erythrocytes, 48 h. AID 504832, 2011. Potency, µM (highest dose often 28.7 µM), for the others: at the highest dose activity change, negative = inhibition, hits mostly inhibitors. 310,000 tested, 5.9% active; note: potency is the fitted concentration of half-maximal effect
#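 Erythrocytes infected with P. falciparum carrying an integrated firefly luciferase reporter (2% hematocrit, 0.1% parasitemia final) were exposed to compounds in RPMI 1640 with 0.5% Albumax at 37 C, 5% CO2. Growth inhibition was scored as reduced luminescence.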
# HCV inh: qHTS Assay for Inhibitors of Hepatitis C Virus (HCV) | Huh7.5.1 HCVcc-Cre infection, luciferase reporter, 44 h | Potency, µM (top dose mostly 41.8 µM), for inactives: at the highest dose activity change, negative = inhibition, most hits filed as inhibitors | 340,000 tested, 3.4% active | AID 651820, 2012; note: potency is the fitted concentration of half-maximal effect
#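 Infectious HCV cell culture screen: compound-treated cells (1,000/well, pre-plated 4 h) are infected with HCVcc-Cre at roughly 0.5 moi and grown 44 h. Infection is quantified by luciferase signal after 15 min substrate incubation at room temperature.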
# Pf growth 96h: Primary qHTS for delayed death inhibitors of the malarial parasite plastid, 96 hour incubation. AID 504834, 2011. P. falciparum luciferase reporter growth, 96 h. Potency, µM (series often up to 28.7 µM), for inactives: top-dose activity change, negative = inhibition, most hits filed as inhibitors. 320,000 tested, 6.9% active; note: potency is the fitted concentration of half-maximal effect
#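 Two parasite generations (96 h, 37 C, 5% CO2) of compound exposure in infected erythrocytes (0.05% parasitemia, 2% hematocrit). Luciferase-reporter P. falciparum; decreased luminescence indicates inhibited growth, aimed at apicoplast-acting delayed death.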
# HCMV antiviral: qHTS Assay for inhibitors of the human cytomegalovirus (HCMV). HFF cells, HCMV-luciferase reporter, 72 h; active compounds read low. activity change, negative = inhibition, % at 57.5 µM. 410,000 tested, 4.5% active. AID 1259415, 2018; in the data active = activity change below about -60%; inconclusive = no clear call, values can overlap the other calls; inactive = above about -39%
#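 Compounds were evaluated in HFFs infected with an HCMV luciferase reporter virus (MOI 1 PFU/cell). Luciferase in lysates collected 72 h post infection served as the replication measure.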
# Starred values were filed as active, the others as inactive; ? = inconclusive; . = no result shown; ! = not confirmed by another sample; [ ] = dose if it differs, or a comment. Only some compounds are listed: those with a hit (about 13% of all), similar ones and a draw of the others. Unless noted, calls come from the whole dose curve; as a rule, active = well fitted inhibition curve with a large enough effect; inconclusive = small, poorly fitted or top-dose-only effect, or another doubt; inactive = no such curve, though single readings can be large or run the other way. % is set by controls: 0 for no effect and ±100 for the full control effect.
SMILES,Pf growth 48h,HCV inh,Pf growth 96h,HCMV antiviral
COc1ccc(CNC(=O)c2ccc(Cn3c(=O)c4cccn4c4cccnc43)cc2)cc1OC,.,.,.,12.9
COc1ccc(CC(=O)N2CCN(C(=O)Cc3ccc(OC)cc3)CC2)cc1,-27.8%,6.4%,3.29µM*,26.3
CN1[C@@H](CC(=O)c2ccccc2)CCC[C@H]1C[C@H](O)c1ccccc1,13.5µM*,?,16.9µM*!,-27.8
COC(=O)c1ccccc1NC(=O)Nc1cccc(OCc2cc(=O)n3cccc(C)c3n2)c1,.,.,.,-18.2
CC(Sc1nc(-c2ccccc2)cc(C(F)(F)F)n1)C(=O)O (stereo unspecified),14.1%,13.9%,-6.7%,-39.5
COC(=O)c1ccc(COc2ccccc2/C=N/NS(=O)(=O)c2ccc(C)cc2)cc1,3.0%,.,?,-94.0*
CCn1c(NC(=O)c2ccc(COc3ccc(C)cc3[N+](=O)[O-])o2)nc2ccccc21,.,5.9%,-21.0%,-62.7*
C#CCn1c(=NC(=O)c2ccc(S(=O)(=O)N3CCCc4ccccc43)cc2)sc2cc(S(N)(=O)=O)ccc21,9.28µM*,?,2.94µM*,7.9
CCOC(=O)C1=C(C)OC(N)=C(C#N)C1c1ccsc1 (stereo unspecified),-9.4%,21.2%,-11.1%,4.8
CCOc1ccc(CCNC(=O)c2c(C)oc3ncn(CC(C)C)c(=O)c23)cc1,.,.,.,-0.1
NC(=O)c1cc(S(=O)(=O)NCC2CCC(C(=O)Nc3ccc(Cl)cc3)CC2)cs1 (stereo unspecified),.,.,.,-7.8
COc1ccccc1NC(=O)c1cc(-c2cc(OC)c(OC)c(OC)c2)nc2ccccc12,4.65µM*,?,?,-6.3
CC1(C)Cc2c(sc3c2c(=N)n(Cc2ccco2)c(=O)n3CC(=O)Nc2cccc(Cl)c2)CO1,?,?,10.4µM*,32.2
Cc1cc(C)nc(N/N=C/c2sccc2C)n1,22.3%,-25.4%,?,-80.2*
ClC(Cl)(Cl)c1nc2ccccc2n2nncc12,0.329µM*,12.6µM*,?,-88.4*
CCC(C(=O)Nc1ccc(C)c(C)c1)n1c(=O)c(C(F)(F)F)nc2ccccc21 (stereo unspecified),.,.,.,-7.1
N#CC(C#N)=Cc1ccccc1OCc1ccccc1,?,.,-8.1%,.
COc1cccc(-c2cc(C(=O)Nc3cccnc3)c3ccccc3n2)c1,3.7µM*,-21.3%,?,5.0
O=C1C=C(c2cccc(O)c2)C[C@@H](c2ccc(F)cc2)C1,?,-16.8%,?,14.1
CC(C)(C)n1nnnc1C(c1ccccc1)N1CCN(c2c(Cl)cncc2Cl)CC1 (stereo unspecified),.,.,.,-12.8
CCOC(=O)c1cc(S(=O)(=O)Nc2c(C)cc(C)cc2C)[nH]n1,.,.,.,-2.4
COc1ccc(CN2CCN(C(C)C(=O)N(C)Cc3cccc(F)c3)CC2)cc1OC (stereo unspecified),-10.7%,?,?,-101.6*
COc1ccc(C)cc1NC(=O)N1CCC(CN2CCOCC2)CC1,.,.,.,23.0
CC(=O)c1cccc(NC(=O)C2CCN(S(=O)(=O)c3ccc4c(c3)oc(=O)n4C)CC2)c1,.,.,.,-12.4
CCCNC(=O)c1nc2ncc(Br)cn2n1,25.9%,10.1%,13.1µM*,35.1
SMILES,Pf growth 48h,HCV inh,Pf growth 96h,HCMV antiviral
CN(C)c1ccc(CNc2ccc3c(c2)ncn3C)cc1,.,?,53.2%,-102.1*
CC(C)c1ccc(N(CC(=O)O)S(=O)(=O)c2ccc3[nH]c(=O)c(=O)[nH]c3c2)cc1,.,.,.,28.8
Cc1ccc(Cl)cc1N1CCN(C(=S)NCCc2ccccc2)CC1,-9.7%,-18.0%,15.6%[1.15 µM],-19.9
CN1CCN(C2=Nc3ccccc3Sc3ccc(Cl)cc32)CC1,?,.,-27.8%,.
CCOc1ccccc1CNC(=O)C1CCN(Cc2cc3ccccc3n2Cc2ccccc2)CC1,.,.,.,13.7
Cc1cccnc1Nc1nc(-c2ccc(O)cc2)cs1,153.6%,10µM*,.,62.6
Cc1cccc(C)c1-n1ncc(C(=O)N2CCN(c3ncccn3)CC2)c1C1CCN(C(=O)OC(C)(C)C)CC1,.,.,.,12.5
O=[N+]([O-])c1cc(C(F)(F)F)ccc1NCCCCNS(=O)(=O)c1ccc(Cl)cc1,13.0%,?,32.4%,-73.4*
CN(C)CCCN1C(=O)c2cc3ccccc3cc2C1=O,0.4%,12.5%,16.8%,18.9
Cc1ccc(NC(=O)C2CCCN(S(=O)(=O)c3ccc4c(c3)oc(=O)n4C)C2)cc1Cl (stereo unspecified),.,.,.,14.0
CCCSc1nc(-n2ncc(C#N)c2N)c2c3c(sc2n1)CCC(C)C3 (stereo unspecified),.,14.1µM*,?,-6.6
Cc1cccc(N2CCN(C(=O)C3CCN(S(=O)(=O)Cc4ccccc4)CC3)CC2)c1C,.,.,.,20.4
Cc1ccc(NC(=O)N2CCN(c3ccc(Cl)c(Cl)c3)CC2)cc1,.,.,.,-62.3*
COc1ccc(C(=O)OCC(=O)NCCCc2ccccc2)cc1[N+](=O)[O-],15.3%,1.1%,22.2%,-6.1
CCOc1ccccc1-n1c(O)c(C=Nc2ccc(N(CC)CC)cc2)c(=O)[nH]c1=O,?,-18.4%,?,-86.9*
Cc1ccc(C(C(=O)Nc2ccc(C(C)C)cc2)N(C)C(=O)c2ccc(=O)[nH]c2)cc1 (stereo unspecified),?,-3.0%,330.4%,-34.8
COc1ccc(OC)c(CCNC(=O)CCc2cn(Cc3cc(C)ccc3C)c3ccccc23)c1,.,.,.,-25.1
CCN(CC)S(=O)(=O)c1ccc2oc(C(=O)NC3CC3)c(C)c2c1,-27.7%,-11.5%,?,?
C[C@H](NC(=O)[C@@H]1Cc2ccccc2CN1)C(=O)Nc1ccc2c(c1)OCO2,-10.4%,13.1%,-7.7%,6.5
COc1ccc(S(=O)(=O)Nc2ccc(S(=O)(=O)Nc3ccc(F)cc3)cc2)cc1C,21.9%,?,-26.8%,-10.4
COc1cccc(-c2csc(-c3c(N)c(C(=O)c4ccccc4)n4ccccc34)n2)c1,.,.,.,-24.1
Fc1ccccc1NC(=S)N1CCN(C/C=C/c2ccccc2)CC1,3.0%,-16.0%,0.586µM*,-35.0
CCN1CCC(N(Cc2ccc3c(c2)OCO3)C(=O)Nc2cc(Cl)ccc2C(=O)OC)CC1,.,.,.,-79.8*
Cc1ccc(CNC(=O)CSc2nc3c(sc4ccccc43)c(=O)n2CCCOC(C)C)cc1,.,.,.,6.9
Cn1cnc([N+](=O)[O-])c1S(=O)(=O)c1ccc(Cl)cc1,1.8%,?,-1.6%,333.4
SMILES,Pf growth 48h,HCV inh,Pf growth 96h,HCMV antiviral
CCCCn1c(=N)n(CC(O)COc2ccccc2)c2ccccc21 (stereo unspecified),5.22µM*,?,?,14.0
Cn1c(NC2CCCCC2)cc(=O)n(C)c1=O,?,4.1%,10.4µM*,11.4
C=CCn1c(C2CC2)n[nH]c1=S,-3.1%,-13.3%,15.6%,6.0
CCN(CC)c1ccc(/C=C2/SC(=O)N(C(C)C)C2=O)o1,?,?,?,-86.0*
Cc1ccc(CCNC(=O)c2ccc(CSCc3ccccc3Cl)o2)cc1,.,.,.,0.0
Cc1cc(=O)[nH]c(NN=Cc2c(Cl)cccc2Cl)n1,.,13.7%,.,?
CC(=O)Nc1ccc(SC[C@H](CC(C)C)N2CCN(CC(C)C)CCC2=O)cc1,?,47.0%[8.37 µM],?,-15.2
CCOc1ccc(N(CC)C(=O)c2cc3c(s2)-c2ccc(Cl)cc2SC3)cc1,.,.,.,12.8
